Screening data as filed in PubChem.
TDP1 block = inhibitors of human tyrosyl-DNA phosphodiesterase TDP1; Q9NUW8; recombinant TDP1, AlphaScreen DNA substrate cleavage; Potency, µM (top dose mostly 130 µM), without a hit: at the highest dose activity change, negative = inhibition, hits mostly inhibitors; actives 0.28% (n = 350,000); AID 485290; further: on the % scale 0 is the no-effect control and ±100 the full control effect; nearly all actives have a fitted effect of over 40% in size
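Tdp1 1 nM final; 15 min RT w/ cpd; substrate 15 nM, 5 min; beads 10 ug/ml, 10 min; AlphaScreen read. Neg ctrl: no enzyme.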
G9a inh = G9a (human) methyltransferase inhibition | actives 8.8% (n = 350,000) | Q96KQ7 | G9a H3K9 monomethylation, AlphaScreen, 2 h | Potency, µM (series often up to 102 µM), inactives show at the highest dose activity, negative = inhibition, hits mostly inhibitors; further: on the % scale 0 is the no-effect control and ±100 the full control effect; nearly all actives have a fitted effect of over 75% in size
Target sequence (Q96KQ7 913-1193 limits assumed): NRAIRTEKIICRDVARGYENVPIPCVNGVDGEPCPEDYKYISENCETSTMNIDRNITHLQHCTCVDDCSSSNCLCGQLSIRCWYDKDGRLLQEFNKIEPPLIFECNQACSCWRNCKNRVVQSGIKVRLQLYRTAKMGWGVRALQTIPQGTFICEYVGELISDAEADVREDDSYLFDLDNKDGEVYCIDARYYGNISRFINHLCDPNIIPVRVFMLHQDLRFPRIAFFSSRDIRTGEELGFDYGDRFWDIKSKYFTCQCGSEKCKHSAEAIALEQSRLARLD
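Step 1: enzyme (final 20 nM) with compound, 15 min RT. Step 2: substrate peptide 500 nM and SAM 20 uM, 2 h RT. Step 3: anti-H3K9me1 antibody and AlphaScreen beads, 10 min, then plate read.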
HP1b binding inh = blocks HP1-beta chromodomain binding to methylated histone tails; AlphaScreen HP1-beta / biotin-H3K9me3 peptide binding; P83916; actives 0.56% (n = 390,000); Potency, µM (titrated, usually from 114 µM), without a hit: at the highest dose activity change, negative = inhibition, most hits filed as inhibitors; further: nearly all actives have a fitted effect of over 70% in size
Target sequence (P83916 whole entry, looked up): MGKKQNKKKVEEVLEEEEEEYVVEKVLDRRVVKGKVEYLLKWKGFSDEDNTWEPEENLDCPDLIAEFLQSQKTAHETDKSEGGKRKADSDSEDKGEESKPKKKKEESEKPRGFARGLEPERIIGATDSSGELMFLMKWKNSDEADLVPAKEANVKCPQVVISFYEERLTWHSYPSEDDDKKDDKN
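HP1-beta protein (50 nM final) preincubated 30 min at room temperature with biotinylated H3(1-18)K9me3 peptide (50 nM) in PBS pH 7.4, 0.01% Tween-20, then compound added for 30 min. AlphaScreen streptavidin donor/nickel chelate acceptor beads (10 ug/mL final), 30 min dark, luminescence read.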
BAZ2B block = blocks human BAZ2B; Potency, µM (highest dose often 114 µM), for the others: at the top dose activity change, negative = inhibition, actives largely listed as inhibitors; AlphaScreen BAZ2B-H3K14Ac peptide displacement; actives 4.4% (n = 360,000); further: on the % scale 0 is the no-effect control and ±100 the full control effect; nearly all actives have a fitted effect of over 60% in size
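BAZ2B (50 nM) with biotin-H3(5-23)K14Ac peptide (50 nM) in PBS pH 7.4, 0.01% Tween-20, preformed 30 min, then compound 30 min at room temperature; top concentration 110uM. AlphaScreen streptavidin donor/nickel chelate acceptor beads (10 ug/mL final), 20 min dark, signal read.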
JMJD2A Tudor = JMJD2A Tudor domain (human) inhibition. actives 4.4% (n = 390,000). AlphaScreen JMJD2A-Tudor / H3K4me3 peptide binding. O75164. Potency, µM (highest dose often 114 µM), without a hit: top-dose activity change, negative = inhibition, actives largely listed as inhibitors; further: on the % scale 0 is the no-effect control and ±100 the full control effect; nearly all actives have a fitted effect of over 50% in size
Sfp PPTase inh = Sfp phosphopantetheinyl transferase inhibition. AID 1490. Biochemical Sfp PPTase activity, qHTS. actives 3.5% (n = 310,000). Potency, µM, for inactives: largest response in the series, negative = inhibition, most hits filed as inhibitors. Q9F4F7;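 further: the enzyme is Sfp with the accession as filed and its product quenches rhodamine fluorescence; 0% = enzyme reaction without inhibitor and -100% = no enzyme wells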
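After 15 min at room temperature with compound, 15 nM Sfp received 5 uM rhodamine-CoA plus 12.5 uM BHQ-2-ybbR (50 mM Hepes pH 7.6, 10 mM MgCl2). Rate came from the fluorescence difference over 30 min, ex 525/em 598 nm.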
Numbers without * were called inactive; ? = inconclusive; · = no result shown; [ ] = remark or other dose. A selection: hits, their analogues and other compounds. The true share with any hit is near 12%. The call rests on the fitted dose curve; in most records, active means well fitted curve in the direction sought with a large enough effect; inconclusive means small, poorly fitted or top-dose-only effect, or another doubt; inactive means no such curve, though single readings can be large; an effect the other way counts as inactive or inconclusive. Potency means the concentration at half of the fitted maximal effect.

SMILES	TDP1 block	G9a inh	HP1b binding inh	BAZ2B block	JMJD2A Tudor	Sfp PPTase inh
COC(=O)C1CSc2[nH]c(=O)sc2C1c1ccccc1 (centres undefined)	5%	56µM*	?	-17%	-30%	45µM*
O=C(NCc1ccc(Cl)cc1)NCc1noc2ccccc12	-3%	29%[59 µM]	44%	-24%	22%	·
NC(=O)c1cc(N)ccc1N1CCCC1	-4%	?	-9%	-39%	?	-5%
c1ccc(-n2ncc3c(NC4CCCCCC4)ncnc32)cc1	·	-9%[59 µM]	86%	-7%	-4%	-17%
O=C(Cc1coc2cc(O)ccc12)N1CCN(S(=O)(=O)c2ccc(Br)cc2)CC1	·	·	-1%	·	-33%	·
C#CCOCCOCCOCCNc1nc(N2CCOCC2)nc(N2CCN(C(=O)[C@H]([C@@H](C)CC)n3cc([C@@H](N)Cc4ccc(O)cc4)nn3)CC2)n1	8%	?	30%	-20%	-24%	11%
Cc1ccccc1-n1c(-c2ccc3ccccc3n2)n[nH]c1=S	0%	14µM*	24%	-22%	-14%	-9%
c1ccc2c(N3CCNCC3)nc(-c3ccoc3)nc2c1	-7%[56.1 µM]	·	·	·	·	2%
COc1ccc(/C(N)=N/OC(=O)c2ccc([N+](=O)[O-])c(C)c2)cc1OC	3%	-39%[59 µM]	45%	-21%	-14%	4%
CCCCCCCNC(=O)c1ccc(N2CCC3(CC2)OCCO3)c([N+](=O)[O-])c1	8%	?	-20%	-33%	?	5%
O=C(OCc1ccc(Br)cc1)c1cccc(S(=O)(=O)N2CCCC2)c1	-21%	7%[0.501 µM]	64%	34%	33%	·
CSc1ccccc1NC(=O)CN(C)C(C)C(=O)NCc1ccc2c(c1)OCO2 (centres undefined)	4%	·	?	·	5µM*	·
CCn1c(=S)[nH]c2scc(-c3cccs3)c2c1=O	7%	35µM*	27%	-21%	-33%	-5%
Cc1[nH]n(-c2ccccc2)c(=O)c1C(=O)c1ccc(Cl)cc1	4%	·	-10%	-13%	50µM*	6%
Cc1cccc(C)c1N(CC(O)Cn1c2ccccc2c2ccccc21)S(C)(=O)=O (centres undefined)	1%	9%[2.33 µM]	12%	-28%	-15%	9%
FC(F)(F)c1ccccc1CN1CCCC(N2CCN(c3ccccc3)CC2)C1 (centres undefined)	·	·	12%	?	-33%	13%
CN(C)CCNC(=O)c1ccc2c(c1)N(Cc1c(F)cccc1Cl)C(=O)c1ccccc1S2	2%	16µM*	-5%	·	?	·
COc1cccc(NC(=O)CN2C(=O)CSc3ccc(S(=O)(=O)N4CCCC4)cc32)c1	3%	-15%[59 µM]	38%	?	-18%	·
CCOC(=O)CC(=O)CSc1[nH]c(=O)cc(C)c1C#N	?	1%[59 µM]	45%	-30%	-16%	50µM*
N#Cc1ccc(CSc2nnc(Cc3cccs3)n2Cc2ccco2)cc1	-9%	?	-7%	50µM*	?	14µM*
Cc1ccc(NC(=O)CSCC(=O)N2CCCc3ccccc32)cc1	-7%	45µM*	32%	9%	-2%	·
C[C@](N)(C(=O)O)c1ccc(-c2nn[nH]n2)cc1	6%[56.1 µM]	·	·	·	·	28µM*
O=C(NCc1ccncc1)C(=O)NCC1OCCCN1S(=O)(=O)c1ccccc1 (centres undefined)	2%	5%[59 µM]	19%	0%	-19%	3%
COCCOc1ccc(C(F)(F)F)cc1NC(=O)CN1C(=O)NC(C)(c2ccc3c(c2)OCO3)C1=O (centres undefined)	·	-8%[59 µM]	19%	-2%	-26%	·
Cn1cc(C(=O)N/N=C/C2=C(N3CCOCC3)C(=C\c3ccccc3)/CC2)ccc1=O	-1%	-9%[59 µM]	14%	-4%	-18%	-6%
